Reference: PubChem BioAssay (NCI)
The panel holds about 83,000 compounds, 20% with a hit somewhere; the sample as a whole holds those more often.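 Values shown are percent growth following 48 h exposure of cells in 96-well plates to a single concentration of compound; below 10 was considered active.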 Activity calls are given as the source filed them.

The molecules below were run on SR leukemia (assay: NCI-60 one-dose screen, 48 h (100 = growth as untreated, 0 = no growth, -100 = all killed)). Details: 10 µM unless noted.
Description: Growth inhibition of the SR human tumor cell line is measured as a screen for anti-cancer activity. Cells are grown in 96 well plates and exposed to the test compound for 48 hours. Compounds are tested at a single concentration, which is 10^-5 M for most compounds. The reported endpoint is percent growth (GI% or GIPRCNT), where numbers from 0 - 100% represent growth inhibition, and numbers from -100% - 0 represent cell death. For example, a value of 40 represents 60% growth inhibition. A value of 0 means no net growth occurred over the course of the experiment. A value of -40 indicates 40% of cells at the beginning of the experiment died by the end of the experiment. A value of -100 means all cells are dead at the end of the experiment.
NCI-60 Human Tumor Cell Lines Screen was performed using the standard one-dose NCI protocol, which is described in more detail at https://dtp.cancer.gov/discovery_development/nci-60/default.htm.
Compounds with GIPRCNT values below 10 were considered active. Activity score was based on GIPRCNT using the following formula: […]
Score is 0 for GIPRCNT values of 100 or above, 50 for GIPRCNT values of 0, and 100 for GIPRCNT values of -100.

| SMILES | growth |
| --- | --- |
| N#Cc1c(-c2ccccc2)cc(-c2ccccc2)n(CCCCC(=O)NO)c1=O | 7.41% (active) |
| O=C(Nc1nc(Cl)nc(Nc2ccc(N3CCOCC3=O)cc2)n1)c1ccc(Cl)s1 | 7.06% (active) |
| C=C(C)[C@@H]1CC[C@]2(C)[C@H](C=CC3=C4C[C@@](C)(CO)CC[C@]4(C)CC[C@]32C)[C@@]1(C)CCCN | -31.4% (active) |
| Cc1ccc(Cc2cnc(NC(=O)/C=C/c3ccc(C)o3)s2)cc1 | 16.2% (inactive) |
| COCC(=O)Oc1cc(-c2ccc(C)cc2C)c(OC(=O)COC)c(-c2ccc(C)cc2C)c1 | 20.6% (inactive) |
| CC1(C)N=C(N)N=C(N)N1c1ccc(S(=O)(=O)Nc2nccs2)cc1 | 104% (inactive) |
| COc1ccc(-c2cc(C(=O)N3N=C(c4ccc(N)cc4)CC3c3ccc(Cl)cc3)c3cc(OC)ccc3n2)cc1 (stereo not given) | 20.9% (inactive) |
| NS(=O)(=O)c1ccc(C(=O)N=Nc2c(O)[nH]c3ccc(Cl)cc23)cc1 | 95.3% (inactive) |
| c1cc(OCCN2CCCCCC2)ccc1CNc1ccc2nc(CCC3CCCCC3)[nH]c2c1 | 26.1% (inactive) |
| O=[N+]([O-])c1ccccc1Nc1ccc2ccccc2c1 | 88.1% (inactive) |
| Clc1ccc(-c2nc(C(Cl)Cl)nc3cc(-c4ccccc4)nn23)cc1 | 10.4% (inactive) |
| CCn1cc(C(=O)N/N=C/c2ccccc2)c(=O)c2cc(F)c(N3CCNC(C)C3)c(F)c21 (stereo not given) | -14.6% (active) |
| COc1cc(/C=N/NC(=O)c2ccc(-n3cc(-c4ccccc4)nn3)cc2)cc(OC)c1OC | 55.4% (inactive) |
| O=C1C=C(SCCO)C(=O)c2ccccc21 | -16.1% (active) |
| CCCCCc1ccc(S(=O)(=O)Nc2cc(-c3csc(NC(C)=O)n3)ccc2N2CCN(C)CC2)cc1 | 14.1% (inactive) |
| CCCCCc1ccc(S(=O)(=O)Nc2ccc3nc(N)oc3c2)cc1 | 31.1% (inactive) |
| CC(=O)c1c(Nc2cccc(F)c2)[nH]c2c(Cl)cc(Cl)c(Cl)c2c1=O | 14.8% (inactive) |
| Cc1c(O)cc(-c2cnc(N/N=C/c3ccccc3)s2)c(O)c1C | 95.3% (inactive) |
| COc1ccc(C2C3=C(COC3=O)N(CCO)c3cc4c(cc32)OCO4)cc1OC (stereo not given) | 24.3% (inactive) |
| CS(=O)(=O)Nc1cc(-c2ccc3ncnc(Nc4ccc(F)c(Cl)c4)c3c2)ccc1Cl | 35.1% (inactive) |

| SMILES | growth |
| --- | --- |
| CC[C@H](Nc1nc(N)nc(C)c1C#N)c1nc2cccc(CN(C)c3ncc(C(=O)NO)cn3)c2c(=O)n1-c1ccccc1 | 14.1% (inactive) |
| Cn1cc(-c2csc(-c3cn(C)c4ccccc34)n2)c2cnccc21 | -0.518% (active) |
| CNCCCNc1nc2ccccc2c2c(=O)c3cc(Cl)ccc3sc12 | -39.9% (active) |
| Nc1nc(N(Cc2ccccc2)c2ccccc2)c2cn[nH]c2n1 | 4.11% (active) |
| COc1cc(-c2cc(-c3ccc(Nc4nc(Nc5ccc(Cl)cc5)nc(Nc5ccc(Cl)cc5)n4)cc3)no2)cc(OC)c1OC | 15.7% (inactive) |
| Cc1ccc(S(=O)(=O)c2nc(-c3ccccc3)oc2SCC(N)=O)cc1 | 94.6% (inactive) |
| c1cc(OCCN2CCCCC2)ccc1CNc1ccc2nc(CCC3CCCCC3)[nH]c2c1 | 12.5% (inactive) |
| CC(C)=CC(=O)N[C@H]1CC[C@]2(C)C3CC[C@]4(C)C(C(C)N(C)C)=CCC4C3CCC2[C@H]1O (stereo not given in full) | 30.2% (inactive) |
| O=C(Nc1ccc(Oc2cccc(Cl)c2)c(Cl)c1)c1cccnn1 | 87% (inactive) |
| CCOC(=O)C1=C(CCl)N(C)C(=O)NC1c1ccc2c(c1)OCO2 (stereo not given) | 19.8% (inactive) |
| COc1cc(Cc2cc(-c3ccccc3)nn(Cc3ccccc3)c2=O)cc(OC)c1OC | 36% (inactive) |
| O=c1cc(C(F)(F)F)c2cc(-c3cc4ccccc4c(=O)o3)c(O)cc2o1 | 85.5% (inactive) |
| Fc1cccc(CNc2c3ccccc3nc3ccccc23)c1 | 19.1% (inactive) |
| O=S(=O)(Nc1cc(F)cc(F)c1)c1ccc(-c2cnc(C3CC3)o2)cc1 | 16.2% (inactive) |
| O=C(C1=Cc2cc3ccccc3n2Cc2cnnn21)c1ccc(F)cc1 | 87.6% (inactive) |
| CC(=O)c1sc(-c2ccc(F)cc2)cc1O | 82.6% (inactive) |
| CC(C)Cc1nc(Nc2ccccc2)[nH]c(=O)c1C#N | 34.2% (inactive) |
| COc1cc(N2C(=O)[C@H](Cl)C2c2ccc(SC)cc2)cc(OC)c1OC (stereo not given in full) | 1.95% (active) |
| Ic1ccc(Nc2nc3nonc3nc2Nc2ccc(I)cc2)cc1 | -12.6% (active) |
| Cc1cc(NCCCNc2ccnc3cc(Cl)ccc23)nc(Nc2ccc(C(=O)N3CCCCC3)cc2)n1 | -31.8% (active) |
